# Source: PubChem BioAssay (NCATS)
# Records with an inconclusive call do not appear. Calls of active or inactive are those of the source. Calls follow the shape of the dose curve; as a rule, active = well fitted curve in the direction sought with a large enough effect; inconclusive = small, poorly fitted or top-dose-only effect, or another doubt; inactive = no such curve, though single readings can be large or run the other way.
# Test: KB-8-5-11 P-gp reporter qHTS against the NCATS DSHEA and TCM libraries (AID 1919977); also: 0% is about no effect
# Conditions: KB-8-5-11 cells; series mostly up to 26.1 µM; activity change, negative = inhibition: at the top concentration
# In short: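 P-gp-overexpressing KB-8-5-11 cells (500/well) were plated in colchicine-free DMEM with 10% FBS, attached ~4 h, then exposed to substance titrations for ~72 h at 37C. Viability was read by CellTiter-Glo luminescence.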
row,Structure (SMILES),"activity change, negative = inhibition"
1,CC(C)=CCC[C@](C)(O[C@@H]1O[C@H](CO[C@@H]2O[C@H](CO)[C@@H](O)[C@H](O)[C@H]2O)[C@@H](O)[C@H](O)[C@H]1O)C1CC[C@]2(C)[C@@H]1[C@H](O)CC1[C@@]3(C)CC[C@H](O[C@@H]4O[C@H](CO)[C@@H](O)[C@H](O)[C@H]4O[C@@H]4O[C@H](CO)[C@@H](O)[C@H](O)[C@H]4O)C(C)(C)[C@@H]3CC[C@]12C (stereo not given in full),14.6% [at 5.42 µM] (inactive)
2,C=C1CC[C@H]2C[C@@H]1C2(C)C,-10.3% [at 44.5 µM] (inactive)
3,COc1ccc(C(=O)O)cc1,-1.45% [at 44.5 µM] (inactive)
4,O=C(O)[C@H]1O[C@@H](Oc2c(-c3ccc(O)c(O)c3)oc3cc(O)cc(O)c3c2=O)[C@H](O)[C@@H](O)[C@@H]1O,-2.56% (inactive)
5,C=C1[C@H]2CC[C@H](C(=O)O)[C@@]23CC[C@H](C3)C1(C)C,-0.687% (inactive)
6,O=c1cc(-c2ccc(O)cc2)oc2cc(O[C@H]3OC(CO)C(O)C(O)C3O)cc(O)c12 (stereo not given in full),5.73% (inactive)
7,CC1CC[C@]2(C(=O)O)CC[C@]3(C(=O)O)C(=CCC4[C@@]5(C)CC[C@H](OC6OC(C)C(O)C(OC7OC(CO)C(O)C(O)C7O)C6O)C(C)(C)C5CC[C@]43C)C2C1C (stereo not given in full),7.99% [at 14.4 µM] (inactive)
8,CCCCCCCCC/C=C/C(=O)CCc1ccc(O)c(OC)c1,-9.17% (inactive)
9,CC1=C2[C@H]([C@@H](C)CC[C@@H]2/C=C(\C)C(=O)O)[C@@H](O)C1,2.32% (inactive)
10,O=C(OC[C@H]1O[C@@H](OC(=O)c2cc(O)c(O)c(O)c2)[C@H](OC(=O)c2cc(O)c(O)c(O)c2)[C@@H](OC(=O)c2cc(O)c(O)c(O)c2)[C@@H]1OC(=O)c1cc(O)c(O)c(O)c1)c1cc(O)c(O)c(O)c1,-16.5% (inactive)
11,O=C(O[C@@H]1Cc2c(O)cc(O)cc2O[C@H]1c1cc(O)c(O)c(O)c1)c1cc(O)c(O)c(O)c1,-6.08% (inactive)
12,C[C@@H]1CC[C@]2(C)CC[C@]3(C)C(=CC(=O)C4[C@@]5(C)CC[C@@H](O)[C@](C)(C(=O)O)C5CC[C@]43C)C2[C@H]1C (stereo not given in full),1.66% (inactive)
13,OCCc1ccc(O)cc1,-8.43% [at 44.5 µM] (inactive)
14,CC(C)[C@H](C)CC[C@@H](C)[C@H]1CC[C@H]2[C@@H]3CC=C4C[C@@H](O)CC[C@]4(C)[C@H]3CC[C@]12C,5.24% (inactive)
15,CC(C)=CCC[C@](C)(O[C@@H]1O[C@H](CO)[C@@H](O)[C@H](O)[C@H]1O)[C@H]1CC[C@]2(C)[C@@H]1[C@H](O)C[C@@H]1[C@@]3(C)CC[C@H](O)C(C)(C)[C@@H]3[C@@H](O[C@@H]3O[C@H](CO)[C@@H](O)[C@H](O)[C@H]3O[C@@H]3O[C@@H](C)[C@H](O)[C@@H](O)[C@H]3O)C[C@]12C,5.66% (inactive)
16,CC(C)(O)[C@@H]1CC[C@](C)([C@@H]2[C@H](O)C[C@]3(C)C4C[C@@H](O[C@H]5O[C@@H](CO)[C@H](O)[C@@H](O)[C@@H]5O)C5C(C)(C)[C@H](O[C@H]6OC[C@H](O)[C@@H](O)[C@@H]6O)CC[C@]56CC46CC[C@@]23C)O1 (stereo not given in full),-4.9% (inactive)
17,CC1(C)CC[C@]2(C(=O)O)CC[C@]3(C)C(=CCC4[C@@]5(C)CC[C@@H](O)C(C)(C)C5CC[C@]43C)C2C1 (stereo not given in full),-18.5% (inactive)
18,CC[C@H](CC[C@@H](C)[C@H]1CCC2C3CCC4C[C@@H](O)CC[C@]4(C)C3CC[C@@]21C)C(C)C (stereo not given in full),2.04% (inactive)
19,C[C@@H]1O[C@@H](OC[C@H]2OC(Oc3c(-c4ccc(O)c(O)c4)oc4cc(O)cc(O)c4c3=O)[C@H](O)[C@@H](O)[C@@H]2O)[C@H](O)[C@H](O)[C@H]1O (stereo not given in full),-2.6% (inactive)
20,O=C(/C=C/c1ccc(O)c(O)c1)O[C@H]1[C@H](O)C[C@](O)(C(=O)O)C[C@H]1OC(=O)/C=C/c1ccc(O)c(O)c1,-6.4% (inactive)

row,Structure (SMILES),"activity change, negative = inhibition"
1,O=C(OCC1=C[C@@H](O)[C@@H]2C=CO[C@@H](O[C@@H]3O[C@H](CO)[C@@H](O)[C@H](O)[C@H]3O)[C@H]12)c1ccc(O)cc1,8.26% [at 14.4 µM] (inactive)
2,CC1(C)CC[C@]2(C(=O)O)CC[C@]3(C)C(=CCC4[C@@]5(C)CC[C@H](O)[C@@](C)(CO)C5CC[C@]43C)[C@H]2C1 (stereo not given in full),-3.82% (inactive)
3,O=c1ccc2ccc(O)cc2o1,-2.71% (inactive)
4,COc1ccc2ccc(=O)oc2c1,-10.1% [at 44.5 µM] (inactive)
5,Oc1cc(O)c2c(c1)OC(c1ccc(O)c(O)c1)C(O)C2 (stereo not given),0.158% (inactive)
6,Oc1cc(O)c2c(c1)O[C@@H](c1cc(O)c(O)c(O)c1)[C@H](O)C2,6.11% (inactive)
7,NC(Cc1c[nH]c2ccccc12)C(=O)O (stereo not given),5.99% (inactive)
8,CCCCCC/C=C/CCCCCCCCCC(=O)O,-2.31% (inactive)
9,COC(=O)C1=CO[C@@H](C)[C@H]2CN3CCc4c([nH]c5ccccc45)[C@@H]3C[C@H]12,-15.4% (inactive)
10,CC(C)=CCC[C@](C)(O)[C@H]1CC[C@]2(C)[C@@H]1[C@H](O)CC1[C@@]3(C)CC[C@H](O)C(C)(C)[C@@H]3[C@@H](O[C@@H]3O[C@H](CO)[C@@H](O)[C@H](O)[C@H]3O[C@@H]3O[C@H](CO)[C@@H](O)[C@H](O)[C@H]3O)C[C@]12C (stereo not given in full),-2.18% [at 14.4 µM] (inactive)
11,C=C1C[C@@]23CC[C@H]4[C@@](C)(CCC[C@@]4(C)C(=O)O[C@@H]4O[C@H](CO)[C@@H](O)[C@H](O)[C@H]4O[C@@H]4O[C@H](CO)[C@@H](O)[C@H](O)[C@H]4O)[C@@H]2CC[C@]1(O[C@@H]1O[C@H](CO)[C@@H](O)[C@H](O)[C@H]1O[C@@H]1O[C@H](CO)[C@@H](O)[C@H](O)[C@H]1O)C3,-1.06% (inactive)
12,CC/C=C\C/C=C\C/C=C\C/C=C\C/C=C\CCCCCC(=O)O,8.8% [at 3.26 µM] (inactive)
13,C[S+](CC[C@H](N)C(=O)O)C[C@H]1O[C@@H](n2cnc3c(N)ncnc32)[C@H](O)[C@@H]1O (stereo not given in full),5.77% (inactive)
14,CCCCC/C=C/C(=O)CCc1ccc(O)c(OC)c1,-26.8% (inactive)
15,O=c1c(O[C@@H]2O[C@H](CO)[C@H](O)[C@H](O)[C@H]2O)c(-c2ccc(O)c(O)c2)oc2cc(O)cc(O)c12,11% (inactive)
16,CC1=CC[C@H](C(C)C)C=C1,-16.7% [at 44.5 µM] (inactive)
17,CCCCCCCC/C=C\CCCCCCCCCCCCCC(=O)O,-0.537% (inactive)
18,CC(C)=CCC[C@](C)(O[C@@H]1O[C@H](CO)[C@@H](O)[C@H](O)[C@H]1O)[C@H]1CC[C@]2(C)[C@@H]1[C@H](O)C[C@@H]1[C@@]3(C)CC[C@H](O[C@@H]4O[C@H](CO)[C@@H](O)[C@H](O)[C@H]4O[C@@H]4O[C@H](CO)[C@@H](O)[C@H](O)[C@H]4O)C(C)(C)[C@@H]3CC[C@]12C,7.73% (inactive)
19,Cc1ccc(C(C)C)cc1,6.21% [at 44.5 µM] (inactive)
20,C=C(C)[C@H]1CC=C(C)CC1,-8.96% (inactive)
